The source of these data is PMC7862700, “An all-to-all approach to the identification of sequence-specific readers for epigenetic DNA modifications on cytosine”.

What all share (assay): DAPPL (digital affinity profiling via proximity ligation, sequencing); 10 mM Tris-HCl pH 7.5, 50 mM NaCl, 1 mM DTT, 4% glycerol, room temperature, 30 min; GST-TFs on glutathione beads, 16-mer random dsDNA library, 0.1% formaldehyde crosslink after washing; high values mean tight binding
Holding throughout (conditions): protein: recombinant; tags: N-terminal GST; dsDNA, one strand shown

The target in one test is T1, FLI1 (Homo sapiens, UniProt Q01543 1-452).
T1 sequence: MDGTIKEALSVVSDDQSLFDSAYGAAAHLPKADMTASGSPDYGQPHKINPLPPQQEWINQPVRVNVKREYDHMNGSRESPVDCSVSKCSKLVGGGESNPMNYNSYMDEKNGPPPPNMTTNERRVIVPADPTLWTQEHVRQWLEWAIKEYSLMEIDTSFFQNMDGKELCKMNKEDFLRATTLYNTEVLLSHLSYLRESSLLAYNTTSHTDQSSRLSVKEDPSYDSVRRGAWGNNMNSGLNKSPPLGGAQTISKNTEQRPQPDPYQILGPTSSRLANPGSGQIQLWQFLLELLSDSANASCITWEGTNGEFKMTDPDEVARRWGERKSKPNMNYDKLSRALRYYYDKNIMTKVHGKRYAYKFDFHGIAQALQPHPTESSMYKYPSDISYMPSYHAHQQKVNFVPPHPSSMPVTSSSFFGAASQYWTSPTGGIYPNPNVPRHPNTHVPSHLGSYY
In outline:
(§1)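 Pools of DNA-barcoded human transcription factors, expressed in yeast as GST fusions on glutathione beads and combined with a tag-only sample, were incubated with 200 nmole of a 16-mer random double-stranded DNA library. Incubation took 30 min at room temperature in Tris/NaCl/DTT/glycerol buffer and was followed by washing, 0.1% formaldehyde crosslinking, proximity ligation (BsaI/T4 ligase, 1 h, 37 °C), PCR amplification and sequencing on an Illumina NextSeq500. Binding signal is the ratio of a hexamer's read frequency for a factor to its frequency for the tag-only sample.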

The target in another test is T2, ELK1 (Homo sapiens, UniProt P19419 1-428).
T2 sequence: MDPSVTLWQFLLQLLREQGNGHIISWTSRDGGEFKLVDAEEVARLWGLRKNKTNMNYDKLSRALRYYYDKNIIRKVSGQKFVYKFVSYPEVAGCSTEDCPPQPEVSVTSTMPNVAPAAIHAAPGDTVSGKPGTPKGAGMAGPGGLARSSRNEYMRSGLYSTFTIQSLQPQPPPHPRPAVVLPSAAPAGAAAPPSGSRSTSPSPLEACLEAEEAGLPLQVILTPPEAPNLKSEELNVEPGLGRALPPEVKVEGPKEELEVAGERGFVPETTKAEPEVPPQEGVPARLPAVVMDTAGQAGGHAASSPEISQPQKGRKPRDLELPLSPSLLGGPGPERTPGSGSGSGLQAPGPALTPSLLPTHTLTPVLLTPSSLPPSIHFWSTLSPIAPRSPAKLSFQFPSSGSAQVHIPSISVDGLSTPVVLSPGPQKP
In outline: as §1

A further test addresses T3, GABPA (Homo sapiens, UniProt Q06546 1-454).
T3 sequence: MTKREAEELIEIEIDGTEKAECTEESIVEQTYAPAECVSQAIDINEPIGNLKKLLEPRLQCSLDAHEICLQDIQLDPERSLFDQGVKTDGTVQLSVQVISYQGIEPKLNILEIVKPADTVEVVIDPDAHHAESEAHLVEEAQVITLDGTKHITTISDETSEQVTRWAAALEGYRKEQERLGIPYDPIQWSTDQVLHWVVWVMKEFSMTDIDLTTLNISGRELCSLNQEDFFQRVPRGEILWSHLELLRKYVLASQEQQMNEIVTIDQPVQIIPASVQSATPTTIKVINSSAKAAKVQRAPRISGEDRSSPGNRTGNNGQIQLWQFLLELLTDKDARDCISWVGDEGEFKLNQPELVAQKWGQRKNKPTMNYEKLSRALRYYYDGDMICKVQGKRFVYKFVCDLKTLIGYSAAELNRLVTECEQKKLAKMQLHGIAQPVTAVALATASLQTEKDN
Put shortly:
as §1

Another test addresses T4, ERG (Homo sapiens, UniProt P11308 1-479).
T4 sequence: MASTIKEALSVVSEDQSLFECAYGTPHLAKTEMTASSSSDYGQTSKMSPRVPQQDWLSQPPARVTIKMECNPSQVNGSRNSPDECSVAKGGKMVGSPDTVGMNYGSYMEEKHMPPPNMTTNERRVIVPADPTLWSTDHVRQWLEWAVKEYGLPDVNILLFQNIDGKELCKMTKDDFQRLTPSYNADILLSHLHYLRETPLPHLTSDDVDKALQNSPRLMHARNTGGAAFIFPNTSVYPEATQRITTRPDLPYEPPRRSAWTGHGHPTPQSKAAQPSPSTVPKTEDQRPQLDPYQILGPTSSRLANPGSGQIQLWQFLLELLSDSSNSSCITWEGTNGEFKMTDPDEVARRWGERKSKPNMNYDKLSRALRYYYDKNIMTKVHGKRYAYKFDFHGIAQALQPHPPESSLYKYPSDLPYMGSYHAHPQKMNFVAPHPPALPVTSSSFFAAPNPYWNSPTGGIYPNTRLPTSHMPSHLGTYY
In outline: as §1

Another test deals with ELF1 (Homo sapiens, UniProt P32519 1-619). In outline: as §1
ELF1, sequence (P32519 whole entry): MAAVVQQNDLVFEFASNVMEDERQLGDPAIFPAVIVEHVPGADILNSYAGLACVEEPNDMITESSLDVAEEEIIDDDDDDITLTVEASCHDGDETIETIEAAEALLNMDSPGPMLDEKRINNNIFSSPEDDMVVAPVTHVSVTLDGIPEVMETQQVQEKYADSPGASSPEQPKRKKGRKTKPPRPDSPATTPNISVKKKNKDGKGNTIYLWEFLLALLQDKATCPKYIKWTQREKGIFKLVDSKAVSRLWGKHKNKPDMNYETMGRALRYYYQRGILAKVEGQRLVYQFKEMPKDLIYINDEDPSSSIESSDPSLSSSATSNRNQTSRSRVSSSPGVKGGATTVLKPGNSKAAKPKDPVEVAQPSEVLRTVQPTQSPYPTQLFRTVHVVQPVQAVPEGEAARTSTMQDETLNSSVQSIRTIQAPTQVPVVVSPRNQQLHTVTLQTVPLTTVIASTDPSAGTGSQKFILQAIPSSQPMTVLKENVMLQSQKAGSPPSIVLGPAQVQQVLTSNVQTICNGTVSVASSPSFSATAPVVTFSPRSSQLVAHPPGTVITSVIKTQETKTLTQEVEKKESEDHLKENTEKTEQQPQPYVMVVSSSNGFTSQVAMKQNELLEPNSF
The target in the next test is T5, EHF (Homo sapiens, UniProt Q9NZC4 1-300).
T5 sequence: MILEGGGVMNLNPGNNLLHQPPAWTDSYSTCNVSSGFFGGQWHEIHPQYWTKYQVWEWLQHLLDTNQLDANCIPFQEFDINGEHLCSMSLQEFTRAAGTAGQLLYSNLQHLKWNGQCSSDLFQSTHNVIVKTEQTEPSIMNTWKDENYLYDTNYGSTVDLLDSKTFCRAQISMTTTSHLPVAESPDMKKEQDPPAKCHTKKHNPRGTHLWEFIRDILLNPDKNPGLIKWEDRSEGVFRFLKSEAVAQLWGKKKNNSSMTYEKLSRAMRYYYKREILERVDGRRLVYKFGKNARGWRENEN
Put shortly: as §1

Another test concerns the target SPI1 (Homo sapiens, UniProt P17947 1-270). Put shortly:
as §1

A further test addresses SPIB (Homo sapiens, UniProt Q01892 1-262). In outline: as §1
Another test deals with T6, ELK3 (Homo sapiens, UniProt P41970 1-407).
T6 sequence: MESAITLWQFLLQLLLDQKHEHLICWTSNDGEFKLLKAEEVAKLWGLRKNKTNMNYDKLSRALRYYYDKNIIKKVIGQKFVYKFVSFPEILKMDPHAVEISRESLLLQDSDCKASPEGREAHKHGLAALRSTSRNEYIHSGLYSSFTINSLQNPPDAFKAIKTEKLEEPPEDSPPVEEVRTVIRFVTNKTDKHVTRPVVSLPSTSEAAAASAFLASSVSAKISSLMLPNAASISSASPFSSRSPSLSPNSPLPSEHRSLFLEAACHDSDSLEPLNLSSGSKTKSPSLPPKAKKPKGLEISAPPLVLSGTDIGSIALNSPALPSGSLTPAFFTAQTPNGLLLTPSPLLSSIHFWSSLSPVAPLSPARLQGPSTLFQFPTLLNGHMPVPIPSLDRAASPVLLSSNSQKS
Put shortly:
as §1

SPIB, sequence (Q01892 whole entry): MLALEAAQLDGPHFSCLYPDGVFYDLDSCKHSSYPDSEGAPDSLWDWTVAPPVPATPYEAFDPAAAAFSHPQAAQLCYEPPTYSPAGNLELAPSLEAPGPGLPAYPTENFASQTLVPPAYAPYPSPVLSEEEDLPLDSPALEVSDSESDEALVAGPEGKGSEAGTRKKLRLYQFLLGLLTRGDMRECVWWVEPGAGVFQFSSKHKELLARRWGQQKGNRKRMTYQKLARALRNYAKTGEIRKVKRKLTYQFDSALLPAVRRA

With CCACAT, the binding signal was 1.2 fold enrichment (6-mer frequency, TF over GST control) with FLI1; 1.3 fold enrichment (6-mer frequency, TF over GST control) with ELK1; 1.12 fold enrichment (6-mer frequency, TF over GST control) with GABPA; 1.15 fold enrichment (6-mer frequency, TF over GST control) in the test with ERG; 1.25 fold enrichment (6-mer frequency, TF over GST control) in the test with ELF1; 1.21 fold enrichment (6-mer frequency, TF over GST control) with EHF. Further, the binding signal in the test with SPI1 is 1.07 fold enrichment (6-mer frequency, TF over GST control); with SPIB it was 1.16 fold enrichment (6-mer frequency, TF over GST control); with ELK3 it was 1.14 fold enrichment (6-mer frequency, TF over GST control).
As to ATCCGA, the binding signal is 1.1 fold enrichment (6-mer frequency, TF over GST control) with FLI1; 1.17 fold enrichment (6-mer frequency, TF over GST control) with ELK1; 1.2 fold enrichment (6-mer frequency, TF over GST control) in the test with GABPA; 1.31 fold enrichment (6-mer frequency, TF over GST control) with ERG; 1.15 fold enrichment (6-mer frequency, TF over GST control) with ELF1; 1.17 fold enrichment (6-mer frequency, TF over GST control) in the test with EHF. The binding signal with SPI1 was 1.08 fold enrichment (6-mer frequency, TF over GST control); with SPIB it was 1.32 fold enrichment (6-mer frequency, TF over GST control); in the test with ELK3, 1.32 fold enrichment (6-mer frequency, TF over GST control).
Turning to ACGGAA, the binding signal is 1.66 fold enrichment (6-mer frequency, TF over GST control) with FLI1; 1.69 fold enrichment (6-mer frequency, TF over GST control) with ELK1; 1.58 fold enrichment (6-mer frequency, TF over GST control) with GABPA; 1.93 fold enrichment (6-mer frequency, TF over GST control) with ERG; 1.62 fold enrichment (6-mer frequency, TF over GST control) with ELF1; 2 fold enrichment (6-mer frequency, TF over GST control) in the test with EHF. Also, the binding signal in the test with SPI1 was 2.02 fold enrichment (6-mer frequency, TF over GST control); with SPIB, 1.93 fold enrichment (6-mer frequency, TF over GST control); with ELK3 it was 1.94 fold enrichment (6-mer frequency, TF over GST control).
As for CTGGCC, the binding signal with FLI1 was 1.22 fold enrichment (6-mer frequency, TF over GST control); with ELK1 it was 1.13 fold enrichment (6-mer frequency, TF over GST control); in the test with GABPA, 1.19 fold enrichment (6-mer frequency, TF over GST control); in the test with ERG, 1.29 fold enrichment (6-mer frequency, TF over GST control); in the test with ELF1, 1.23 fold enrichment (6-mer frequency, TF over GST control); with EHF, 1.13 fold enrichment (6-mer frequency, TF over GST control). Besides, the binding signal with SPI1 is 1.28 fold enrichment (6-mer frequency, TF over GST control); with SPIB, 1.18 fold enrichment (6-mer frequency, TF over GST control); in the test with ELK3 it was 1.06 fold enrichment (6-mer frequency, TF over GST control).
In the case of TCCCTG, the binding signal with FLI1 is 1.28 fold enrichment (6-mer frequency, TF over GST control); with ELK1 it was 1.25 fold enrichment (6-mer frequency, TF over GST control); with GABPA, 1.36 fold enrichment (6-mer frequency, TF over GST control); in the test with ERG it was 1.28 fold enrichment (6-mer frequency, TF over GST control); in the test with ELF1, 1.32 fold enrichment (6-mer frequency, TF over GST control); with EHF, 1.33 fold enrichment (6-mer frequency, TF over GST control). The binding signal was 1.29 fold enrichment (6-mer frequency, TF over GST control) with SPI1; 1.35 fold enrichment (6-mer frequency, TF over GST control) with SPIB; 1.14 fold enrichment (6-mer frequency, TF over GST control) in the test with ELK3.
Consider TCTGGT, for which the binding signal with FLI1 was 1.25 fold enrichment (6-mer frequency, TF over GST control); in the test with ELK1, 1.29 fold enrichment (6-mer frequency, TF over GST control); with GABPA, 1.32 fold enrichment (6-mer frequency, TF over GST control); in the test with ERG it was 1.33 fold enrichment (6-mer frequency, TF over GST control); with ELF1, 1.22 fold enrichment (6-mer frequency, TF over GST control); with EHF, 1.21 fold enrichment (6-mer frequency, TF over GST control). Also, the binding signal is 1.31 fold enrichment (6-mer frequency, TF over GST control) with SPI1; 1.21 fold enrichment (6-mer frequency, TF over GST control) in the test with SPIB; 1.31 fold enrichment (6-mer frequency, TF over GST control) with ELK3.
For the sequence AAGTTT, the binding signal was 1.42 fold enrichment (6-mer frequency, TF over GST control) with FLI1; 1.48 fold enrichment (6-mer frequency, TF over GST control) in the test with ELK1; 1.42 fold enrichment (6-mer frequency, TF over GST control) with GABPA; 1.36 fold enrichment (6-mer frequency, TF over GST control) in the test with ERG; 1.37 fold enrichment (6-mer frequency, TF over GST control) with ELF1; 1.5 fold enrichment (6-mer frequency, TF over GST control) with EHF. In addition, the binding signal with SPI1 is 1.45 fold enrichment (6-mer frequency, TF over GST control); in the test with SPIB, 1.6 fold enrichment (6-mer frequency, TF over GST control); with ELK3, 1.44 fold enrichment (6-mer frequency, TF over GST control).
